Measurements reported in PubChem BioAssay AID1159580 (chemical genetic matrix, 2015).
Where “and” joins values, the source holds several entries; their conditions need not be identical. Equal values may be shown once. The whole screen tested about 5,500 compounds, of which about 2,000 (36%) were called active. Inconclusive results (about 18%) are left out. Cut-off read from the data, not from the text of the source: active = normalized growth mostly below about 0.91 (no sharp cut-off); inconclusive = no clear call, values can overlap the other calls; inactive = mostly above about 0.92. The list shows a part of the results.

Assay: chemical genetic growth profiling, strain panel (AID 1159580);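 note: tested at 20 µM; growth read once vehicle control cultures reached saturation at 30 °C; 1 = growth at the plate median or of vehicle wells; lower values mean less growth of the strain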
Details: growth OD
[1] = S. cerevisiae deletion strains, locus YAL013W, strain DEP1, hits give low values
[2] = S. cerevisiae deletion strains, locus YBR229C, strain ROT2, hits give low values
[3] = S. cerevisiae deletion strains, locus YDL101C, strain DUN1, hits give low values
[4] = S. cerevisiae deletion strains, locus YDL134C, strain PPH21, hits give low values
[5] = S. cerevisiae deletion strains, locus YDR150W, strain NUM1, hits give low values
[6] = S. cerevisiae deletion strains, locus YEL061C, strain CIN8, hits give low values
[7] = S. cerevisiae deletion strains, locus YGR078C, strain PAC10, hits give low values
[8] = S. cerevisiae deletion strains, locus YGR229C, strain SMI1, hits give low values
[9] = S. cerevisiae deletion strains, locus YHR030C, strain SLT2, hits give low values
[10] = S. cerevisiae deletion strains, locus YHR087W, strain rtc3, hits give low values
[11] = S. cerevisiae deletion strains, locus YJR043C, strain POL32, hits give low values
[12] = S. cerevisiae deletion strains, locus YJR075W, strain HOC1, hits give low values
[13] = S. cerevisiae deletion strains, locus YKL190W, strain CNB1, hits give low values
[14] = S. cerevisiae deletion strains, locus YLR039C, strain RIC1, hits give low values
[15] = S. cerevisiae deletion strains, locus YLR058C, strain SHM2 (second series), hits give low values
[16] = S. cerevisiae deletion strains, locus YLR085C, strain ARP6, hits give low values
[17] = S. cerevisiae deletion strains, locus YLR262C, strain YPT6, hits give low values
[18] = S. cerevisiae deletion strains, locus YML094W, strain GIM5, hits give low values
[19] = S. cerevisiae deletion strains, locus YMR219W, strain ESC1, hits give low values
[20] = S. cerevisiae deletion strains, locus YMR263W, strain SAP30, hits give low values
[21] = S. cerevisiae deletion strains, locus YMR307W, strain GAS1, hits give low values
[22] = S. cerevisiae deletion strains, locus YNL153C, strain GIM3, hits give low values
[23] = S. cerevisiae deletion strains, locus YNL298W, strain CLA4 (second series), hits give low values
[24] = S. cerevisiae deletion strains, locus YNL322C, strain KRE1, hits give low values
[25] = S. cerevisiae deletion strains, locus YNR030W, strain Alg12, hits give low values
[26] = S. cerevisiae deletion strains, locus YOL006C, strain TOP1, hits give low values
[27] = S. cerevisiae deletion strains, locus YPL055C, strain LGE1, hits give low values
[28] = S. cerevisiae deletion strains, locus YPL241C, strain CIN2, hits give low values
[29] = S. cerevisiae deletion strains, locus YPR135W, strain CTF4, hits give low values
[30] = S. cerevisiae strains, strain wild type, hits give low values

Measured: normalized growth

O=C(NNC(=S)Nc1cccc(Cl)c1)C1CC1
active: [6] 0.857 | [9] 0.489 | [13] 0.913 | [14] 0.749 | [16] 0.673 | [18] 0.796 | [23] 0.782 | [25] 0.859 | [26] 0.384 | [27] 0.735 | [28] 0.784
inactive: [1] 0.987 | [2] 0.951 | [3] 0.963 | [4] 0.99 | [5] 0.917 | [7] 0.956 | [8] 1 | [10] 0.986 | S. cerevisiae deletion strains, locus YJL187C, strain SWE1, hits give low values 0.967 | [11] 0.942 | [12] 0.986 | [15] 0.998 | [17] 0.949 | [19] 0.988 | [20] 0.975 | [21] 0.684 | [22] 0.965 | [24] 1.05 | [29] 0.69 | [30] 0.953

O=C(NNC(=S)Nc1cccc(Cl)c1)c1ccncc1
inactive: [1] 0.977 | [2] 0.996 | [3] 0.983 | [4] 0.995 | [5] 0.95 | [6] 1 | [7] 0.983 | [8] 0.997 | [9] 1 | [10] 1 | [11] 0.98 | [12] 1.01 | [13] 1.01 | [14] 1.04 | [15] 0.981 | [16] 0.989 | [17] 0.99 | [18] 1.01 | [19] 0.991 | [20] 0.994 | [21] 1.02 | S. cerevisiae deletion strains, locus YNL128W, strain TEP1, hits give low values 0.995 | [22] 0.986 | [23] 0.965 | [24] 0.991 | [25] 0.951 | [27] 0.914 | [28] 0.992 | [29] 0.938

C[C@@H]1O[C@@H](O[C@H]2[C@H](Oc3cc(O)c4c(=O)cc(-c5ccc(O)cc5)oc4c3)O[C@H](CO)[C@@H](O)[C@@H]2O)[C@H](O)[C@H](O)[C@H]1O
inactive: [1] 0.994 | S. cerevisiae deletion strains, locus YBR021W, strain FUR4, hits give low values 1 | [2] 1 | S. cerevisiae deletion strains, locus YCL029C, strain bik1, hits give low values 0.977 | S. cerevisiae deletion strains, locus YDL035C, strain GPR1, hits give low values 1 | S. cerevisiae deletion strains, locus YDL074C, strain BRE1, hits give low values 0.933 | [3] 0.998 | [4] 1.07 | S. cerevisiae deletion strains, locus YDL185W, strain tfp1, hits give low values 0.95 | S. cerevisiae deletion strains, locus YDL192W, strain arf1, hits give low values 0.998 | S. cerevisiae deletion strains, locus YDR101C, strain arx1, hits give low values 0.937 | S. cerevisiae deletion strains, locus YDR162C, strain NBP2, hits give low values 1.01 | S. cerevisiae deletion strains, locus YDR318W, strain mcm21, hits give low values 1 | S. cerevisiae deletion strains, locus YDR388W, hits give low values 0.996 | S. cerevisiae deletion strains, locus YDR502C, strain sam2, hits give low values 0.99 | [6] 1 | S. cerevisiae deletion strains, locus YER110C, hits give low values 0.982 | S. cerevisiae deletion strains, locus YER155C, strain BEM2, hits give low values 0.991 | S. cerevisiae deletion strains, locus YER167W, strain BCK2, hits give low values 0.994 | S. cerevisiae deletion strains, locus YGL078C, strain dbp3, hits give low values 0.981 | S. cerevisiae deletion strains, locus YGL086W, strain mad1, hits give low values 0.954 | S. cerevisiae deletion strains, locus YGL248W, strain PDE1, hits give low values 1.02 | S. cerevisiae deletion strains, locus YGR135W, strain pre9, hits give low values 1.02 | S. cerevisiae deletion strains, locus YGR252W, strain gcn5, hits give low values 1.11 | [9] 0.989 and 1.02 | S. cerevisiae deletion strains, locus YHR079C, strain IRE1 (second series), hits give low values 0.976 | S. cerevisiae deletion strains, locus YHR079C, strain IRE1, hits give low values 1.03 | S. cerevisiae deletion strains, locus YHR094C, strain hxt1, hits give low values 0.99 | S. cerevisiae deletion strains, locus YHR129C, strain ARP1, hits give low values 1.02 | S. cerevisiae deletion strains, locus YHR200W, strain rpn10, hits give low values 0.988 | S. cerevisiae deletion strains, locus YIL066C, strain RNR3, hits give low values 0.994 | S. cerevisiae deletion strains, locus YIL073C, strain SPO22, hits give low values 0.981 | S. cerevisiae deletion strains, locus YIL125W, strain kgd1, hits give low values 0.972 | S. cerevisiae deletion strains, locus YIR030C, strain dcg1, hits give low values 0.983 | S. cerevisiae deletion strains, locus YJL095W, strain BCK1, hits give low values 1.03 and 0.992 | S. cerevisiae deletion strains, locus YJL134W, strain LCB3, hits give low values 0.992 | S. cerevisiae deletion strains, locus YJL168C, strain set2, hits give low values 1 | S. cerevisiae deletion strains, locus YJL187C, strain SWE1 (second series), hits give low values 0.995 | [11] 0.993 | S. cerevisiae deletion strains, locus YJR066W, strain TOR1, hits give low values 0.981 | S. cerevisiae deletion strains, locus YKL009W, strain mrt4, hits give low values 0.955 | S. cerevisiae deletion strains, locus YKL068W, hits give low values 0.987 | S. cerevisiae deletion strains, locus YKL085W, strain MDH1 (second series), hits give low values 0.981 | S. cerevisiae deletion strains, locus YKL085W, strain MDH1, hits give low values 0.981 | S. cerevisiae deletion strains, locus YKR001C, strain vps1, hits give low values 0.982 | [14] 0.963 | S. cerevisiae deletion strains, locus YLR058C, strain SHM2, hits give low values 0.998 | S. cerevisiae deletion strains, locus YLR102C, strain apc9, hits give low values 0.987 | S. cerevisiae deletion strains, locus YLR113W, strain HOG1, hits give low values 0.967 | [17] 0.95 | S. cerevisiae deletion strains, locus YLR268W, strain sec22, hits give low values 0.951 | S. cerevisiae deletion strains, locus YLR330W, strain CHS5, hits give low values 0.979 | S. cerevisiae deletion strains, locus YLR342W, strain FKS1 (second series), hits give low values 1.01 | S. cerevisiae deletion strains, locus YLR371W, strain rom2, hits give low values 0.98 | S. cerevisiae deletion strains, locus YLR418C, strain cdc73, hits give low values 1.01 | S. cerevisiae deletion strains, locus YML016C, strain PPZ1, hits give low values 0.995 | S. cerevisiae deletion strains, locus YML032C, strain rad52, hits give low values 1.04 | S. cerevisiae deletion strains, locus YML124C, strain tub3, hits give low values 0.978 | S. cerevisiae deletion strains, locus YMR078C, strain ctf18, hits give low values 0.975 | S. cerevisiae deletion strains, locus YMR223W, strain ubp8, hits give low values 1 | [20] 0.985 | [21] 1.05 | S. cerevisiae deletion strains, locus YNL067W, strain RPL9B, hits give low values 0.999 | S. cerevisiae deletion strains, locus YNL183C, strain NPR1, hits give low values 0.963 | S. cerevisiae deletion strains, locus YNL233W, strain BNI4, hits give low values 0.988 | S. cerevisiae deletion strains, locus YNL250W, strain rad50, hits give low values 0.955 | S. cerevisiae deletion strains, locus YNL271C, strain bni1, hits give low values 0.981 | S. cerevisiae deletion strains, locus YNL298W, strain CLA4, hits give low values 0.991 | S. cerevisiae deletion strains, locus YNL307C, strain MCK1, hits give low values 0.971 | S. cerevisiae deletion strains, locus YNR052C, strain pop2, hits give low values 1.01 | [26] 0.99 | S. cerevisiae deletion strains, locus YOL012C, strain htz1 0.768 | S. cerevisiae deletion strains, locus YOL147C, strain pex11, hits give low values 0.992 | S. cerevisiae deletion strains, locus YOR061W, strain CKA2, hits give low values 0.997 | S. cerevisiae deletion strains, locus YOR069W, strain VPS5, hits give low values 0.994 | S. cerevisiae deletion strains, locus YOR136W, strain idh2, hits give low values 0.965 | S. cerevisiae deletion strains, locus YOR144C, strain elg1, hits give low values 0.996 | S. cerevisiae deletion strains, locus YOR184W, strain ser1, hits give low values 0.993 | S. cerevisiae deletion strains, locus YOR231W, strain MKK1, hits give low values 0.989 | S. cerevisiae deletion strains, locus YOR316C, strain cot1, hits give low values 0.981 | S. cerevisiae deletion strains, locus YPL256C, strain CLN2, hits give low values 1 | S. cerevisiae deletion strains, locus YPR119W, strain clb2, hits give low values 0.978 | S. cerevisiae deletion strains, locus YPR141C, strain kar3, hits give low values 0.986 | S. cerevisiae deletion strains, locus YPR163C, strain tif3, hits give low values 0.992 | S. cerevisiae deletion strains, locus YPR167C, strain met16, hits give low values 0.981 | S. cerevisiae deletion strains, strain wtn01, hits give low values 0.948 | [30] 0.998
